Experimental data as given in the supplement of paper PMC10849652.
The full data set covers some 8,800 targets. This sample favours those with a hit. About 0.5% of all pairs of compound and target were hits. Unmarked numbers belong to inactive results.

The targets below were run with O=C(CCCCCCC(=O)Nc1ccccc1)NO [vorinostat] (assay: log2 fold change, soluble protein after heating vs DMSO (PISA); higher = thermal stabilisation; K562 lysate, 10 uM; active = over 0.2 and 3.5 SD of the protein, either way, in both replicates (recomputed)).
How it was run: (§1)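 Values give the log-two fold change in thermal stability against solvent controls, from duplicates. Crude K562 extract at 1 mg/mL protein, made by dounce homogenisation in PBS pH 7.4 with 1 mM MgCl2, was treated with 10 μM compound for 30 min. After 3 min heating across 48°C-58°C, aliquots were pooled, adjusted to 0.5% NP-40 at 4°C and centrifuged at 21,000xg for 90 min. The supernatant was measured by TMTpro 16plex LC-MS/MS with channel sums equalised.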

Sequence of UniProt P33121 (P33121 whole entry, looked up): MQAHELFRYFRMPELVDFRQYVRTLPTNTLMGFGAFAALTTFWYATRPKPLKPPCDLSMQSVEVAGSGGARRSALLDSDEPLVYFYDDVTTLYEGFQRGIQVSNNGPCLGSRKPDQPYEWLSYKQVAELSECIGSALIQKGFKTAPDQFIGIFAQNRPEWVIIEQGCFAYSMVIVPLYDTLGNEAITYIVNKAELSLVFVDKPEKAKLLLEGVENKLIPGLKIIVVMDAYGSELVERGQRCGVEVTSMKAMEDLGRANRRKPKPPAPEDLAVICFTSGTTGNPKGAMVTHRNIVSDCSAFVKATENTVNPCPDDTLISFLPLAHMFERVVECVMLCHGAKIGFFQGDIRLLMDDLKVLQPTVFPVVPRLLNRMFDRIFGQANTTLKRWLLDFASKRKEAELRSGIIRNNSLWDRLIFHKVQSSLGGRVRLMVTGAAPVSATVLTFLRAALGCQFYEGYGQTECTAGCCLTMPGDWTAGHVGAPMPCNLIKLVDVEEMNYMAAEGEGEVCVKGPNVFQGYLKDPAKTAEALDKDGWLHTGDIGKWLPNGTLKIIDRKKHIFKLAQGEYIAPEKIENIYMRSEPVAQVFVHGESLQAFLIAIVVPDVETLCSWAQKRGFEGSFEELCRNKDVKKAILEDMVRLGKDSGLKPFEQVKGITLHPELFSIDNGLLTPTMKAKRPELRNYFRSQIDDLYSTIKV
Sequence of UniProt Q8NFV4 (Q8NFV4 whole entry, looked up): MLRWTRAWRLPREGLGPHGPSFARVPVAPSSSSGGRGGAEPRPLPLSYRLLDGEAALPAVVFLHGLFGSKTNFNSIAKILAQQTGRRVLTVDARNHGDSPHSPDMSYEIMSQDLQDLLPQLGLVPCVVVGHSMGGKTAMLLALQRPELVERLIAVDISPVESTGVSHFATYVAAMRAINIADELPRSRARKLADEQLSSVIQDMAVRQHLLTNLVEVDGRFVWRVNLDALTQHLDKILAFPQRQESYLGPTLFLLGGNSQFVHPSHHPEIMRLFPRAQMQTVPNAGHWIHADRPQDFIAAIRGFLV
Sequence of UniProt Q2VPB7 (Q2VPB7 whole entry, looked up): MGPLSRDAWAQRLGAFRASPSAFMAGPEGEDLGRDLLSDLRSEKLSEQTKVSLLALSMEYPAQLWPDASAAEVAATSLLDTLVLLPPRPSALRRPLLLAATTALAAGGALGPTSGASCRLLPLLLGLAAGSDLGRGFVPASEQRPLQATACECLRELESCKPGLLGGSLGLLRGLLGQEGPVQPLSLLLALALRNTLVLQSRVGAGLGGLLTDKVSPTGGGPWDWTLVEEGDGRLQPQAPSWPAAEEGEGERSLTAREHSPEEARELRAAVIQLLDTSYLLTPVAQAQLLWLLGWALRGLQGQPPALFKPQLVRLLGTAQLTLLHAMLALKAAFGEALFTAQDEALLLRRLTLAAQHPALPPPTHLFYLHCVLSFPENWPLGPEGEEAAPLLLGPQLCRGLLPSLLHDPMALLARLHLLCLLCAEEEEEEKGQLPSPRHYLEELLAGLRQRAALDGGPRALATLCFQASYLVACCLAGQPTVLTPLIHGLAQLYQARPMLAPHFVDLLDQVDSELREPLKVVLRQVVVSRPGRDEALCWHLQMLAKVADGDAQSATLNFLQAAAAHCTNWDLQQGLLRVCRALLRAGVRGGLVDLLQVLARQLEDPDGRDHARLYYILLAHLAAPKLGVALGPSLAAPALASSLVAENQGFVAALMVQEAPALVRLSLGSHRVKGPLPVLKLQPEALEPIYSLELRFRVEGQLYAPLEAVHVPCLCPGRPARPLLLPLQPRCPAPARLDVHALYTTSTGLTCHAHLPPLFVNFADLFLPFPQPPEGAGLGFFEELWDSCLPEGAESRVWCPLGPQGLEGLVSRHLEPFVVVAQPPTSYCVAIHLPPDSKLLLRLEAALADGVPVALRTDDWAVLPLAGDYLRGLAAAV
Sequence of UniProt P53396 (P53396 whole entry, looked up): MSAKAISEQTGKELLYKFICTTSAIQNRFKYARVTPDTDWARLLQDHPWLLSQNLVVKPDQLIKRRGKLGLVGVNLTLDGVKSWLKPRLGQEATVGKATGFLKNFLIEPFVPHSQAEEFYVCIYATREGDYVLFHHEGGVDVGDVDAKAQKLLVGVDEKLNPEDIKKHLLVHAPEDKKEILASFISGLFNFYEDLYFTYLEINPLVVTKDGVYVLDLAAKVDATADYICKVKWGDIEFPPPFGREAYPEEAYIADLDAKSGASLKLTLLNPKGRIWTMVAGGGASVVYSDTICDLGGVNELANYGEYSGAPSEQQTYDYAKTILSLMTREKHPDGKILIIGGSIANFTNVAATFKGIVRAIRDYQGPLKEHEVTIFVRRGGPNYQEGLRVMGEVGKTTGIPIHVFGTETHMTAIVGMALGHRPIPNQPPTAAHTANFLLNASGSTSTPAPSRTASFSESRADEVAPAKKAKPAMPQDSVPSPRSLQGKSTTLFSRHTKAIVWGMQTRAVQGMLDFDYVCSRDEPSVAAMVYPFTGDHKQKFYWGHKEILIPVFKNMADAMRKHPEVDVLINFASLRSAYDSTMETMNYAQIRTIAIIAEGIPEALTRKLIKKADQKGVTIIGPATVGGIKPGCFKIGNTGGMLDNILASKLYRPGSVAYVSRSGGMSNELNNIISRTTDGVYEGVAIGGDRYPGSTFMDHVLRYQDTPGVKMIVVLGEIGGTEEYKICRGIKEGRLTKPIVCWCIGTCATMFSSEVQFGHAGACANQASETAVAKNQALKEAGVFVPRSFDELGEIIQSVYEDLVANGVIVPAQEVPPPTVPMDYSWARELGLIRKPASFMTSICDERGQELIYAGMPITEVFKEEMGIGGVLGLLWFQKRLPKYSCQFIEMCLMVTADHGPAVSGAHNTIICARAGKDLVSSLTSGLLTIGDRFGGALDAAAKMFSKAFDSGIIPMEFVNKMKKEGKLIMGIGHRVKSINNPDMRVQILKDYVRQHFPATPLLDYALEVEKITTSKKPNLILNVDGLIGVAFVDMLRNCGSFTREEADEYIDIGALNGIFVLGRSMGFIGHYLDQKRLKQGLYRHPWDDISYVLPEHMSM
Sequence of UniProt O75843 (O75843 whole entry, looked up): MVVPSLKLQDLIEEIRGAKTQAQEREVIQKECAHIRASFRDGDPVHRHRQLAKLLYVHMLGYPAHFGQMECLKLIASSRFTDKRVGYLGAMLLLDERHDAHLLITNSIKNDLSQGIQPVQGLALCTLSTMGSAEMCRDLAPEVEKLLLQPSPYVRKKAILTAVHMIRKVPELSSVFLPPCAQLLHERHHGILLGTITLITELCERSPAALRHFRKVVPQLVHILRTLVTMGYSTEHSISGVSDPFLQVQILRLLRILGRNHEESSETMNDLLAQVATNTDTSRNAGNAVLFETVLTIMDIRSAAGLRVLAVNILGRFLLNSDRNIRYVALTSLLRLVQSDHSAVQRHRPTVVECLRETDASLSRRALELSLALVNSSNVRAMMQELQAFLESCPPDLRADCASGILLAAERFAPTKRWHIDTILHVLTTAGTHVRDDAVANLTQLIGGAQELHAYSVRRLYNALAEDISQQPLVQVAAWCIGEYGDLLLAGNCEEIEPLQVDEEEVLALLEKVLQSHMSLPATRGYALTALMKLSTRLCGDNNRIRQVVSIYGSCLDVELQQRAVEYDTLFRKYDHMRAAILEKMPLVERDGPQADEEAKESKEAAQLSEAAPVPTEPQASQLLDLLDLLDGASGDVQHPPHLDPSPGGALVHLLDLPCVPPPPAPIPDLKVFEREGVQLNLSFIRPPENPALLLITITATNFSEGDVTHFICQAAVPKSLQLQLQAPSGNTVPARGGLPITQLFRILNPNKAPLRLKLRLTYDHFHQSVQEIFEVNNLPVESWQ
Sequence of UniProt O60488 (O60488 whole entry, looked up): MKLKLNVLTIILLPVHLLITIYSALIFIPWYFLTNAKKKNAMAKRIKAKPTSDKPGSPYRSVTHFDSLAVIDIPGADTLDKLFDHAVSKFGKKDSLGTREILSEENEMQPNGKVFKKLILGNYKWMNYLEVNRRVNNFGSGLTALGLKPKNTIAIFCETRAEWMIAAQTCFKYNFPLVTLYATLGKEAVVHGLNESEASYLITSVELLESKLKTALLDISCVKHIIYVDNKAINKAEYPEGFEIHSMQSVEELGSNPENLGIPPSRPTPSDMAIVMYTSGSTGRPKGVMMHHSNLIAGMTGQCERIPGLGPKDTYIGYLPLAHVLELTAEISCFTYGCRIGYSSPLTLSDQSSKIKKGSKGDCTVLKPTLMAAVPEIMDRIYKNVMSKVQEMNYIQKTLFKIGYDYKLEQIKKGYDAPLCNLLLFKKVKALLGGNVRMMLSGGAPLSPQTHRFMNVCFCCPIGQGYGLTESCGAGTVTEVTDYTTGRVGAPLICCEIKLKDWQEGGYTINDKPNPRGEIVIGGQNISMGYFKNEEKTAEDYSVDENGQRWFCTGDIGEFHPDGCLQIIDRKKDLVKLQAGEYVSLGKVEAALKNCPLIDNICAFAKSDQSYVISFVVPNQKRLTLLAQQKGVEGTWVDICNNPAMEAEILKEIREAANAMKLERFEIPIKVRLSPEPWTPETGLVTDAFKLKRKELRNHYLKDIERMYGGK
Sequence of UniProt P30838 (P30838 whole entry, looked up): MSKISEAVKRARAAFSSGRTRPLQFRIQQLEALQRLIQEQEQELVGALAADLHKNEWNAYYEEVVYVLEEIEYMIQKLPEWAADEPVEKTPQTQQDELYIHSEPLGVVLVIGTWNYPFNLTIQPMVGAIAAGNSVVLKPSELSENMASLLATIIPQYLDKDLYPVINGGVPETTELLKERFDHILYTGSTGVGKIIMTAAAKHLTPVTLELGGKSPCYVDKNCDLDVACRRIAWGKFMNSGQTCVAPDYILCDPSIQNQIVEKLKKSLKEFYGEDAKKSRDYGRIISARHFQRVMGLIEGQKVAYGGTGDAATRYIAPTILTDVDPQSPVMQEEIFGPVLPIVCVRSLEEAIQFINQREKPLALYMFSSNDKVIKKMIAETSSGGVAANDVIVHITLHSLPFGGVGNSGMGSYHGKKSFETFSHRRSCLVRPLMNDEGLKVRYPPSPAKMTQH
Sequence of UniProt Q9P1F3 (Q9P1F3 whole entry, looked up): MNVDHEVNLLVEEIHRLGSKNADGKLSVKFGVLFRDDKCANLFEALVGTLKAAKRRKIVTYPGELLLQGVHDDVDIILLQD

Row | Target | log2 fold change
1 | ACSL1 (UniProt P33121) | -0.221 (active)
2 | AP1G2 (UniProt O75843) | -0.31 (active)
3 | ABHD11 (UniProt Q8NFV4) | 0.195
4 | ACSL4 (UniProt O60488) | -0.321 (active)
5 | AP5B1 (UniProt Q2VPB7) | -0.062

The targets below were run with O=C(O)c1ccc2c(c1)nc(Nc1cccc(Cl)c1)c1ccncc12 [silmitasertib] in the same assay as above.
How it was run: as §1

Row | Target | log2 fold change
6 | ADD1 isoform 4 (UniProt P35611) | -0.148
7 | ANKRD44 isoform 2 (UniProt Q8N8A2) | 0.005
8 | ANXA11 (UniProt P50995) | 0.044
9 | ABRACL (UniProt Q9P1F3) | 0.111
10 | ABCC5 (UniProt O15440) | -0.023
11 | ARMC6 (UniProt Q6NXE6) | 0.02
12 | ANP32E (UniProt Q9BTT0) | -0.029
13 | ACOX1 isoform 2 (UniProt Q15067) | 0.009
14 | ADAR isoform 4 (UniProt P55265) | 0.019
15 | ARMCX5 (UniProt Q6P1M9) | 0.013
16 | ADK (UniProt P55263) | 0.073
17 | ALKBH1 (UniProt Q13686) | 0.135
18 | ACLY (UniProt P53396) | 0.012
19 | ALKBH7 (UniProt Q9BT30) | -0.031
20 | AIF1L (UniProt Q9BQI0) | 0.083
21 | AIP (UniProt O00170) | -0.032
22 | ALDH3A1 (UniProt P30838) | -0.113
23 | ANXA2 (UniProt H0YL33) | 0.16
24 | AK4 (UniProt P27144) | -0.008
25 | ANKRD30B (UniProt Q9BXX2) | 0.047
26 | ACSL1 (UniProt P33121) | 0.138
27 | AP1G2 (UniProt O75843) | -0.03
28 | ABHD11 (UniProt Q8NFV4) | 0.324 (active)
29 | ACSL4 (UniProt O60488) | 0.066
30 | AP5B1 (UniProt Q2VPB7) | 0.044

Each target was assayed with O=C1NC(=O)C(c2cnc3ccccn23)=C1c1cn2c3c(cc(F)cc13)CN(C(=O)N1CCCCC1)CC2 in the same assay as above.
How it was run: as §1

Row | Target | log2 fold change
31 | ABHD13 (UniProt Q7L211) | 0.027
32 | ANXA11 (UniProt P50995) | -0.018
33 | AIMP2 isoform 2 (UniProt Q13155) | -0.07
34 | ABRACL (UniProt Q9P1F3) | 0.088
35 | ABCC5 (UniProt O15440) | -0.028
36 | ANKRD30A (UniProt Q9BXX3) | -0.011
37 | ARMC6 (UniProt Q6NXE6) | -0.006
38 | AMDHD2 (UniProt Q9Y303) | 0.042
39 | ALDH18A1 isoform 2 (UniProt P54886) | 0.204
40 | ANP32E (UniProt Q9BTT0) | -0.011
41 | ACOX1 isoform 2 (UniProt Q15067) | 0.04
42 | ADAR isoform 4 (UniProt P55265) | -0.031
43 | ADK (UniProt P55263) | 0.262
44 | ACLY (UniProt P53396) | -0.018
45 | ALKBH7 (UniProt Q9BT30) | 0.079
46 | ACLY isoform 2 (UniProt P53396) | -0.061
47 | AIF1L (UniProt Q9BQI0) | 0.022
48 | AIP (UniProt O00170) | 0.003
49 | ALDH3A1 (UniProt P30838) | 0.023
50 | ANXA2 (UniProt H0YL33) | 0.042
51 | AK4 (UniProt P27144) | -0.016
52 | ACSL1 (UniProt P33121) | -0.031
53 | AP1G2 (UniProt O75843) | 0.008
54 | ABHD11 (UniProt Q8NFV4) | 0.003
55 | ACSL4 (UniProt O60488) | -0.002
56 | AP5B1 (UniProt Q2VPB7) | -0.094
